Bioassay records as filed in PubChem BioAssay.
Sampled rows, rich in hits. Any-hit rate of the full collection: about 1.7%.
PTHR1 ag = qHTS for PTHR1 Agonists: Primary Screen | AID 743266, 2014 | Potency, µM (series often up to 115 µM), for the others: top-dose activation, hits mostly activators | Parathyroid hormone/parathyroid hormone-related peptide receptor (Homo sapiens), Q03431 | actives 0.075% (n = 410,000) | HEK293 GP2 PTHR1 cells, GloSensor cAMP luminescence, 1 h; also: nearly all actives have a fitted effect of over 55% in size
Target sequence (Q03431 whole entry, looked up): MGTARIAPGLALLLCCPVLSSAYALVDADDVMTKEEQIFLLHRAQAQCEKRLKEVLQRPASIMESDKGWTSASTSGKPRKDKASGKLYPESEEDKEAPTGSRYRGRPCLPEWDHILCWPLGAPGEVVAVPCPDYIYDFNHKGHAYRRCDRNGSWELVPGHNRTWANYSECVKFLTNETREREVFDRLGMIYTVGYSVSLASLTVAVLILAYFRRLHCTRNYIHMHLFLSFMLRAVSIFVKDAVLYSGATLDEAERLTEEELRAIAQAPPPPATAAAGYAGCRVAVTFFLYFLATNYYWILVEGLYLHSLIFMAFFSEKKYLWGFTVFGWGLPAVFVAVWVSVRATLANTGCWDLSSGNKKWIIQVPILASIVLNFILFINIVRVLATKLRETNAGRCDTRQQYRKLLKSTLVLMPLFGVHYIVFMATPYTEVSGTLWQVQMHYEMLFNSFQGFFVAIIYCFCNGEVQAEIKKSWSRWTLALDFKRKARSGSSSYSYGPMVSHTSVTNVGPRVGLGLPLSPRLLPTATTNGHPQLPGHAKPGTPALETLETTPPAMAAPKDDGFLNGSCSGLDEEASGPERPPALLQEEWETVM
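HEK-293-derived GP2 cells expressing PTHR1 and a GloSensor cAMP reporter, 3,000/well, plated overnight, given luciferin plus IBMX (each 0.5 mM as added) for 1 h at 37 °C, then compound for 1 h at 37 °C. Luminescence was read after 15 min at room temperature.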
HEK293 tox = qHTS of GLP-1 Receptor Inverse Agonists: Cytotox Screen; AID 624418, 2012; HEK293 cAMP-luciferase reporter cells, luminescence, 24 h; actives 0.13% (n = 410,000); Potency, µM (doses to about 38.3 µM), inactives show at the highest dose activity change, negative = inhibition, actives largely listed as inhibitors;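 also: loss of luciferase light is scored as toxicity; % is scaled to controls: 0 for no effect and ±100 for the full control effect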
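A 23 nL compound transfer followed 12 hours of cell culture at 37 deg C; exposure then lasted 24 hr. Luciferase assay detection reagent was dispensed and plates read for luminescence after a 12 min room-temperature wait.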
GLP1R inv ag = qHTS of GLP-1 Receptor Inverse Agonists (Inhibition Mode). Glucagon-like peptide 1 receptor (Homo sapiens), P43220. HEK293 GLP-1R CRE-luciferase, luminescence, 24 h; GLP-1R form is constitutively active. Potency, µM (series often up to 38.3 µM), without a hit: at the highest dose activity change, negative = inhibition, most hits filed as inhibitors. actives 1.6% (n = 410,000). AID 624417, 2012; also: % is scaled to controls: 0 for no effect and ±100 for the full control effect; nearly all actives have a fitted effect of over 55% in size
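Constitutively active GLP-1R drives a cAMP-responsive luciferase in stably transfected HEK293 cells; test compounds are added after overnight (12 h) attachment and left 24 hr, and signal loss in luminescence marks inhibition.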
GLP1R ag = qHTS of GLP-1 Receptor Agonists | Potency, µM (series often up to 45.6 µM), without a hit: at the highest dose activation, hits mostly activators | actives 0.007% (n = 380,000) | Glucagon-like peptide 1 receptor (Homo sapiens), P43220 | HEK293 GLP-1R CRE-luciferase, luminescence, 4-6 h; cells express a hypersensitive GLP-1R form; also: % of control where 0% means no effect
Numbers without * were called inactive; i = inactive; ? = inconclusive; / = no result shown; [ ] = dose if it differs, or a comment. Calls follow the shape of the dose curve; as a rule, active = well fitted curve in the direction sought with a large enough effect; inconclusive = small, poorly fitted or top-dose-only effect, or another doubt; inactive = no such curve, though single readings can be large; an effect the other way counts as inactive or inconclusive. Potency is read from the fitted curve at half-maximal effect.

SMILES	PTHR1 ag	HEK293 tox	GLP1R inv ag	GLP1R ag
CCC(CC)NCc1ccc2c(c1)c1ccccc1n2CC	i	?	4.5µM*	-5%
CC(C)c1ccc(OCC(=O)Nc2c(Cl)ccc3nsnc23)cc1	-62%	56%	?	/
CCN1CCN(c2ncc3c(n2)CCN(Cc2ccc(OC(C)C)cc2)C3)CC1	i	-7%	10µM*	/
CC(C)(C)c1cc(C(=O)NC2CC2)n(Cc2ccc(F)cc2)n1	-15%	-3%	?	10%
Cc1cc(=O)n(C(C)C(=O)N2CCCc3ccccc32)c2c1c(C)nn2-c1ccccc1 (configuration not stated)	i	14%	2%	/
Oc1c(Cl)cc(Oc2cc(Cl)c(O)c(CN3CCOCC3)c2)cc1CN1CCOCC1	-9%	4%	11µM*	14%
CC(C)c1ccc(-c2noc(SCC(=O)N3CCCCC3C)n2)cc1 (configuration not stated)	-36%	-2%	?	/
O=C(c1ccc(Cl)cc1)c1cc([N+](=O)[O-])ccc1N1CCOCC1	i	?	?	26%
Cc1ccccc1-n1sc2cc(F)ccc2c1=O	-29%	4.5µM*	?	4%
Fc1cccc(/C=C2\CCCC3=C2NC(=S)NC3c2cccc(F)c2)c1 (configuration not stated)	-46%	-32%	10µM*	-5%
CCc1ccc(C(=O)c2cn(CC(=O)NCCc3ccc(OC)c(OC)c3)c3nc(C)ccc3c2=O)cc1	-5%	4%	1%	/
COc1ccc(N2CCN(CC(=O)Nc3ccc(SC(F)F)cc3)CC2)cc1	-35%	-6%	10µM*	-6%
CCCCNC(=O)C1CCN(Cc2ccc(OCc3ccccc3)cc2)CC1	-32%[57.5 µM]	?	7.1µM*	15%
CCOc1ccccc1NC(=O)CSc1nnc(N)s1	-16%	-2%	10%	/
CC(C)OC(=O)NC(c1ccccc1)C(Cl)(Cl)Cl (configuration not stated)	i	18%	11µM*	11%
CN(c1ncc(C(F)(F)F)cc1Cl)N1C(=O)C2ONC3(C(=O)CC(C)(C)CC3=O)C2C1=O (configuration not stated)	i	-3%[7.66 µM]	-7%[7.66 µM]	-1%
COc1cccc(C2=Cc3ccc(F)cc3C(CC(C)=O)N2c2ccc(C#CC3(O)CCCCC3)cc2)c1 (configuration not stated)	-19%	5%	5µM*	0%
COc1cccc(NC(=O)n2nc(N)cc2-c2ccc(Cl)cc2)c1	i	?	10µM*	-2%
COc1ccccc1Cn1c(CNS(=O)(=O)c2ccccc2Cl)nc2cccnc21	i	1%	11%	/
COc1ccc(CNC(=O)CN2C(=O)CSc3ccc(S(=O)(=O)N4CCC(C)CC4)cc32)cc1	-42%	-1%	?	/
COC(=O)c1ccc(CN2CCC(CO)(Cc3ccccc3Cl)CC2)cc1	-2%	-8%	?	19%
Cc1ccc(NC(=O)Cn2c(=O)n(Cc3ccc4c(c3)OCO4)c(=O)c3oc4ccccc4c32)cc1C	28%	5%	-8%	/
CCOC(=O)/C(=N\Nc1ccccc1Cl)N1CC(C)OC(C)C1 (configuration not stated)	i	-20%	5µM*	21%
O=C(Nc1cc(Cl)ccc1Oc1ccccc1)C1=COCCO1	-16%	7%	?	7%
CC(=O)N(c1ccc(Cl)cc1)c1cn(C(C)=O)c2ccccc12	-12%	-1%	?	0%
Cc1cccnc1NC(=S)NC(=O)c1oc2ccccc2c1C	-30%	?	4.5µM*	9%
CCn1c(C)c(C)c2cc(C(=O)NCC(C)c3ccccc3)ccc21 (configuration not stated)	-20%	-13%	?	/
O=C(CCCSc1nc2ccccc2[nH]1)NC(c1ccccc1)c1ccccc1	-20%	-19%	8.9µM*	0%
COc1ccc(OC)c(Nc2c3ccccc3nc3ccccc23)c1	i	-1%	11µM*	5%
O=C(c1ccc(Cn2c(=O)[nH]c3ccccc3c2=O)cc1)N1CCN(c2ccc(Cl)cc2)CC1	i	-7%	11µM*	2%
